Assay results from the supplement of paper PMC7156485.

Tests used:
Conditions in all cases: concentration: 10 µM; 24 h
[1] = tested on: HCC1569; assay: cell number relative to DMSO (% of DMSO); higher = more cells (less growth inhibition / toxicity)
In short: (§1)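 Compounds were applied at 10 µM for 24 h at 37 °C, in triplicate, to HCC1569 and TDF cells. The cells were then fixed and stained for H1.0, and nuclei were counterstained with DAPI. Nuclear H1.0 intensity or cell number is reported relative to the plate control as a percent, taking the median of replicates. Smoothing for positional effects was applied to HCC1569 values only.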

[2] = tested on: TDF; assay: as above
In short: as §1

[3] = tested on: HCC1569; assay: H1.0 immunofluorescence intensity relative to DMSO (% of DMSO); higher = stronger H1.0 induction, active = 140 or more
In short: as §1

[4] = tested on: TDF; assay: H1.0 immunofluorescence intensity relative to DMSO (% of DMSO); higher = stronger H1.0 induction, active = 120 or more
In short: as §1
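Throughout, for H1.0 immunofluorescence intensity relative to DMSO: TDF is a line of transformed human dermal fibroblasts of mesenchymal origin.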
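Throughout, for cell number relative to DMSO: TDF denotes transformed human dermal fibroblasts of mesenchymal origin.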

SMILES | cell number [1] | cell number [2] | H1.0 immunofluorescence intensity [3] | H1.0 immunofluorescence intensity [4]
C=CC(=O)N1C/C(=C\c2ccc([N+](=O)[O-])cc2)C(=O)/C(=C/c2ccc([N+](=O)[O-])cc2)C1 [1-acryloyl-3,5-bis((E)-4-nitrobenzylidene)piperidin-4-one] | 17.5 | 0.39 | 145 (active) | –
C[C@H](C(=O)O)c1cccc(C(=O)c2ccccc2)c1 [(S)-(+)-Ketoprofen] | – | – | 100 (inactive) | 99 (inactive)
CN(C)CCCN1c2ccccc2Sc2ccc(C(F)(F)F)cc21.Cl [Triflupromazine hydrochloride] | – | – | 113 (inactive) | 110 (inactive)
Br.Br.N=C(N)SCCc1ccc(CCSC(=N)N)cc1 [1,4-PBIT dihydrobromide] | 96.8 | 101 | 105 (inactive) | 92 (inactive)
CC(OC(=O)c1ccc(F)cc1F)C(=O)N(C)C1CCS(=O)(=O)C1 (configuration not stated) [Cdk2/9 Inhibitor] | 48.9 | 29.1 | 139 (inactive) | 110 (inactive)
CC(C(=O)O)c1cccc(C(=O)c2ccccc2)c1 (configuration not stated) [Ketoprofen] | – | – | 101 (inactive) | 88.8 (inactive)
O=C(NC1=CNNC1=C1N=c2ccc(CN3CCOCC3)cc2=N1)NC1CC1 | 23.5 | 2.95 | 58.9 (inactive) | –
S=C([S-])N1CCCC1.[NH4+] [Ammonium pyrrolidinedithiocarbamate] | 87.9 | 1.9 | 126 (inactive) | –
Cc1c(C(=O)NN2CCCCC2)nn(-c2ccc(Cl)cc2Cl)c1-c1ccc(I)cc1 | – | – | 96.5 (inactive) | 92 (inactive)
COc1ccc(Cn2cc(C(=O)O)c(=O)c3ccccc32)cc1 | – | – | 116 (inactive) | 98.8 (inactive)
c1cc(-c2cnn3cc(-c4ccc(N5CCNCC5)cc4)cnc23)c2cccnc2c1 | 22.7 | 0.96 | 100 (inactive) | –
O=C(O)C1=CC(O)C(O)C(O)C1 (configuration not stated) [Shikimic acid] | – | – | 100 (inactive) | 97.5 (inactive)
CCC(C)(C)C(=O)OC1CC(C)C=C2C=CC(C)C(CCC3CC(O)CC(=O)O3)C21 (configuration not stated) [Simvastatin] | – | – | 106 (inactive) | 120 (inactive)
CCN(CC)CCNC(=O)c1c(C)[nH]c(C=C2C(=O)Nc3ccc(Cl)cc32)c1C | 22.9 | 1.9 | 213 (active) | –
Cl.NCCNC(=O)c1ncsc1-c1cccc(F)c1 [Ro 41-1049 hydrochloride] | 97.5 | 90.9 | 104 (inactive) | 97.4 (inactive)
CCN(CC)CCCC(C)Nc1cc(/C=C/c2ccccc2Cl)nc2cc(Cl)ccc12 (configuration not stated) | 6.31 | 1.01 | 102 (inactive) | –
NC(=O)Nc1cc(-c2cccc(F)c2)sc1C(=O)NC1CCCNC1 (configuration not stated) | 19.9 | 1.8 | 60.3 (inactive) | –
